Methyltransferases: Primary Screen for Target Class Profiling of Small Molecule Inhibitors of Methyltransferases; purified enzyme, MTase-Glo SAH luminescence; stronger effect = lower value; calls only at 40 µM; 25,000 tested, 3.9% active; call rule not given here
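Each enzyme was reacted with SAM and its substrate, with compounds tested once at 40 uM; SAH formed was read by MTase-Glo luminescence.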
Of the large screens only hits and unclear results are named; the others gave an inactive call; ! = not active in a repeat. The entries come from a sample that favours hits as a whole.

Cc1ccc(-n2ccnc2-c2cc3n(n2)CCNC3)cc1N1CCCC1=O	none
CCCOc1ccc(CN2C(=O)c3cc4occc4n3CC2(C)C(=O)NC2CCC(C)CC2)cc1 (stereo not given)	none
Cc1ccc(NC(=O)CSc2nnc3n(CCCOC(C)C)c(=O)c4ccccc4n23)c(C)c1	none
COc1ccc(/C=C/C(=O)O[C@@H]2[C@@H](O[C@@H]3O[C@H](CO)[C@@H](O)[C@H](O)[C@H]3O)[C@@H](O)[C@H](O[C@H]3C4C=CO[C@@H](O[C@@H]5O[C@H](CO)[C@@H](O)[C@H](O)[C@H]5O)C4[C@@]4(CO)O[C@@H]34)O[C@H]2C)cc1 (stereo not given in full)	none
CC1CCC2(CO)C(C(=O)O)=CCCC2C1(C)CCc1ccoc1 (stereo not given)	Methyltransferases active
C[C@H](Oc1ccc(S(C)(=O)=O)cc1C(=O)N1CCN(c2ncc(C(F)(F)F)cc2F)CC1)C(F)(F)F	none
CCN1CCN(C(=O)c2cc3n(n2)CC(C)(C(=O)NCc2ccc(F)cc2)N(C)C3=O)CC1 (stereo not given)	none
CCCC1c2ccc(C)n2CCN1C(=O)NC(CC(=O)OCC)c1ccccc1 (stereo not given)	none
CCOc1ccc(CNC(=O)C(C)n2ccc3cc(S(=O)(=O)N4CCCC4)ccc32)cc1OC (stereo not given)	none
O=C(CCc1nnc2n(Cc3ccc(F)cc3)c(=O)c3ccccc3n12)NCc1ccccc1	none
COc1ccc(Cn2c(=O)c3ccccc3n3c(-c4ccc(F)cc4)nnc23)cc1	none
COc1cc2nc(N3CCN(C)CC3)nc(NC3CCN(Cc4ccccc4)CC3)c2cc1OC	Methyltransferases active!
COc1ccc(N2C(=O)c3cc(-c4ccccc4)nn3CC2(C)C(=O)NCc2ccccc2)cc1 (stereo not given)	none
O=C(Nc1nc2ccccc2n1CCc1ccccc1)c1ccccc1	none
Brc1cccc(-c2nnn3c2nc(NCC2CCCO2)c2ccccc23)c1 (stereo not given)	none
COc1c2c(c(C)c3c1C(=O)OC3)OC1(C)CC(O)C34OC(OC)(CC(O)C3(C)C1C2)OC4(C)C (stereo not given)	Methyltransferases active
C=C[C@](C)(CC/C=C(\C)C(=O)O)O[C@@H]1OC[C@H](O)[C@H](O)[C@H]1O	Methyltransferases active
CCN1CCN(C(=O)c2cc3n(n2)CC(C)(C(=O)NC2CCCCC2)N(C)C3=O)CC1 (stereo not given)	none
CCOC(=O)c1ccc2c(c1)[C@@H]1C=CC[C@@H]1[C@H](c1ccc(C)cc1)N2	none
COc1ccc(N2C(=O)c3cc4occc4n3CC2(C)C(=O)NC2CCCCCCC2)cc1OC (stereo not given)	none
COc1ccc(C2(O)CCC(N3CC[C@@H](NC(=O)CNC(=O)c4cccc(C(F)(F)F)c4)C3)CC2)cn1 (stereo not given in full)	Methyltransferases active
O=C(/C=C/c1ccc(O)cc1)OC[C@@]1(O)C=C[C@@H]2C(C(=O)O)=CO[C@@H](O[C@@H]3O[C@H](CO)[C@@H](O)[C@H](O)[C@H]3O)[C@@H]21	Methyltransferases active
Cc1cc(O)c(-c2ccc([C@@H](C)CN(C)C)cc2)c2c1[nH]c(=O)c1sccc12	Methyltransferases active
CCc1nc(-c2cccc(C)c2)c(-c2ccnc(NC(=O)c3ccccc3)c2)s1	none
COCCCN1C(=O)c2nc3ccccc3n2CC1(C)C(=O)NC1CCCCC1 (stereo not given)	none
COCCCNC(=O)CCc1nnc2n(Cc3ccc(Cl)cc3)c(=O)c3ccccc3n12	none
CC1CCC(NC(=O)c2cc3n(n2)CC(C)(C(=O)NC2CCCCCC2)N(C)C3=O)CC1 (stereo not given)	none
Cc1ccc(CNC(=O)CCCc2nnc3n4nc(-c5ccccc5)nc4c4ccccc4n23)cc1	none
O=C1c2ccccc2C(=O)c2cc(S(=O)(=O)NC3CCCCC3)ccc21	none
CC1CCCCN1CCNC(=O)CCCc1nnc2n3nc(-c4ccccc4)nc3c3ccccc3n12 (stereo not given)	none
Cc1ccc(N2C(=O)c3cc4occc4n3CC2(C)C(=O)NC2CCCCCCC2)c(C)c1 (stereo not given)	none
Cc1ccc(N2C(=O)c3cc(C(C)(C)C)nn3CC2(C)C(=O)NC2CCCCC2)cc1C (stereo not given)	none
CC(C)CCN1C(=O)c2ccc(-c3ccccc3)n2CC1(C)C(=O)NC1CCCCCC1 (stereo not given)	none
COc1cccc(C(=O)N2CCCC(COc3ccccc3C(=O)N3CCOCC3)C2)c1 (stereo not given)	none
COc1ccc(-c2nnc(-c3ccc(Cl)c(S(=O)(=O)N4CCC(C)CC4)c3)o2)cc1OC	none
CC1(C(=O)NCc2ccccc2Cl)Cn2cnc(C(=O)NCc3ccccc3)c2C(=O)N1C1CC1 (stereo not given)	none
CSc1cccc(N2C(=O)CSc3c(c4ccccc4n3C)C2C(=O)NCc2ccccc2)c1 (stereo not given)	none
COc1ccc2c(c1)OCC(C(=O)NCc1noc(-c3ccco3)n1)C2 (stereo not given)	none
O=C(CCc1nnc2n(Cc3ccccc3)c(=O)c3ccccc3n12)NCCN1CCCC1	none
CCOc1ccc(CN2C(=O)c3cc4sccc4n3CC2(C)C(=O)NC2CCCC(C)C2C)cc1 (stereo not given)	none
COC(=O)c1ncn2c1C(=O)N(Cc1ccccc1)C(C)(C(=O)NC1CCCCCC1)C2 (stereo not given)	none
Cc1cc2[nH]c(=O)[nH]c2cc1S(=O)(=O)Nc1cccc(Cl)c1	none
COC(=O)c1ccc(NC(=O)CN(C)S(=O)(=O)c2ccc3[nH]c4c(c3c2)CCCC4)cc1	none
O=C(NCC1CCN(c2cc(-c3ccccc3)[nH]n2)CC1)c1ccc2nc[nH]c2c1	none
COc1cccc(-c2cn(-c3ccc(CCN4CCC(O)CC4)cc3)c3ncnc(N)c23)c1	Methyltransferases active
CN(Cc1cccs1)Cc1cccn1C	none
CCc1c(Cl)c(O)c(Cl)c(O)c1C(=O)O[C@H]1[C@H](O)[C@H](OC)[C@H](OC/C2=C\C=C\C[C@H](O)/C(C)=C\[C@H](CC)[C@@H](O[C@@H]3OC(C)(C)[C@@H](OC(=O)C(C)C)[C@H](O)[C@@H]3O)/C(C)=C/C(C)=C/C[C@@H]([C@@H](C)O)OC2=O)O[C@@H]1C	Methyltransferases active
CCCN1C(=O)c2c(C(=O)NCCc3ccccc3Cl)ncn2CC1(C)C(=O)NC1CCCC1 (stereo not given)	none
Cc1coc2c1C(=O)C(=O)c1c-2ccc2c1CCCC2(C)C	Methyltransferases active

High-throughput results deposited in PubChem by National Center for Advancing Translational Sciences (NCATS).
